Results on seven compounds are retold here after PubChem BioAssay (NCATS).

The structures appear in SMILES notation. Results filed as inconclusive are left out. Active and inactive are the calls of the source. Unless noted, the call rests on the fitted dose curve; in most records, active means well fitted curve in either direction with a large enough effect (not every such curve was filed as active); inconclusive means small, poorly fitted or top-dose-only effect, or another doubt; inactive means flat fitted curve, though single readings scatter. Where only a bound is given, the exact number is not on record here.

The nature of assay [1]: AP1 Signaling Pathway (AID 357).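 Further: ME-180 reporter cells stimulated with EGF at its EC50 level; on the % scale 0 is the no-effect control and ±100 the full control effect.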 In a few lines:
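First, ME-180 AP-1-bla cells were cultured overnight at 37 °C in low-serum Opti-MEM. Next, titrated compounds with EC50 EGF were incubated 5 hours. Finally, CCF4 was added for 2.5 hours and the 460/530 nm ratio recorded.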

Assay [2] deals with Cytochrome P450 1A2 (Homo sapiens) (UniProt P05177). The assay can be described thus: p450-cyp1a2 (AID 410; calls by dose curve). A digest of the protocol:
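Luminescent readout of luciferin formed from Luciferin-ME by human CYP1A2; data normalized against complete inhibition by 57 uM furafylline. Enzyme 20nM, substrate 100uM at Km, 100mM KPO4 buffer, 60 min reaction at room temperature.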

A short description of assay [3]: NFAT Signaling Pathway (AID 444).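 Further: carbachol stimulus at about its EC50 of 1 µM final; on the % scale 0 is the no-effect control and ±100 the full control effect.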 To be noted: Jurkat NFAT-bla M1, carbachol, beta-lactamase ratio, 5 h. A digest of the protocol: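 Jurkat cells carrying an NFAT-driven β-lactamase reporter and co-transfected muscarinic M1 receptor were treated with compound plus carbachol (1 uM final, an EC50 level) for 5 h at 37 °C. CCF4 loading followed for 1 h at RT; 460/530 nm ratio gave %activity.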

Assay [4] is described as follows: Stat Signaling Pathway (AID 446).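 Further: ME-180 cervical cancer cells given 40 pM IL-6 alongside compound; SIE-controlled beta-lactamase reporter measured as 460/530 nm FRET emission ratio; on the % scale 0 is the no-effect control and ±100 the full control effect.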 A digest of the protocol:
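ME-180 cells carrying a SIE-driven beta-lactamase reporter are stimulated with 40 pM IL-6 for 5 h at 37C in the presence of compound. The 460/530 nm FRET substrate ratio is read after 2.5 h at RT. Data are normalised to 300 pM IL-6 and to 125 nM JAK inhibitor controls.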

The target in assay [5] is Glucocorticoid receptor (Homo sapiens) (UniProt P04150). The assay can be described thus: GR-GFP Redistribution (AID 450;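 active means compounds whose dose series gives a full or clear partial fitted curve of increased nuclear translocation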; further: potency means the concentration at half of the fitted maximal effect). To be noted: U2OS GR-GFP nuclear translocation, laser cytometry, 2 h.
The target is the same in assay [6]. The assay can be described thus: GR-EFC Redistribution (AID 451; calls by dose curve; further: potency means the concentration at half of the fitted maximal effect). To be noted: CHO-K1 GR-EFC translocation, beta-gal luminescence, 2 h. In a few lines: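 CHO-K1 cells stably expressing nuclear-localized β-gal enzyme acceptor and GR fused C-terminally to the enzyme donor fragment; ligand-driven nuclear translocation restores β-gal by complementation. Compounds titrated up to 46 uM final, 2 h at 37 °C; luminescence read.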

For assay [7], the target named is Mitogen-activated protein kinase 10 (Mus musculus) (UniProt Q61831). The assay can be described thus: JNK3 AlphaScreen Assay (AID 530).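 Further: kinase came from lysate of stimulated human HepG2 cells; signal reports phosphorylation of biotinylated GST-cJun 1-79 at Ser73 with 10 µM ATP; on the % scale 0 is the no-effect control and ±100 the full control effect.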 In a few lines:
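Inhibitors reduce antibody binding to phosphorylated biotin-cJun, lowering AlphaScreen luminescence. Lysates from HepG2 cells pre-activated by IL-1beta plus TNF-alpha supplied JNK3; compounds were titrated.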
Background: Bead proximity is the source of the signal in Alpha formats.

For assay [8], the target named is 3',5'-cyclic-AMP phosphodiesterase 4B (Homo sapiens) (UniProt Q07343). The assay can be described thus: qHTS Assay for Inhibitors of PDE-IV (AID 607; active means well fitted activation curve with a large enough effect in the main read-out, with a control signal flat, not every such curve was filed as active; further: % of control where 0% means no effect). In a few lines: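 HEK293 ACTOne cells with CNG channel (1000/well), endogenous PDE4; membrane potential dye, compounds up to 22.9 uM final. Fluorescence Ex 535/Em 590; RO 20-1724 (100 uM final) as reference.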
In general terms: In qHTS, concentration-response curves come from the screen itself.

Assay [9] in a line: qHTS Assay for Lipid Storage Modulators (AID 1519; calls by dose curve). The settings on record: Drosophila S3 cells, BODIPY lipid droplet/cell ratio, laser cytometry, cells loaded with oleic acid. A digest of the protocol:
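Cells seeded at 5,000 per well were treated with compounds over a concentration series and loaded with oleic acid (400 uM, as added). Lipid droplet fluorescence (488 nm excitation, 500-530 nm channel) was read by laser-scanning cytometry and normalized to 20 uM Triacsin C.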

Assay [10] has as its target Ubiquitin carboxyl-terminal hydrolase 1 (Homo sapiens) (UniProt O94782). The assay can be described thus: Inhibitors of USP1/UAF1: Pilot qHTS (AID 504865; active means well fitted inhibition curve with a large enough effect; further: nearly all actives have a fitted effect of over 35% in size; further: potency means the concentration at half of the fitted maximal effect). In a few lines: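 Kinetic fluorescence assay: 1nM USP1/UAF1, 15 min compound preincubation, then 150nM Ub-Rho; 480/540 nm.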
The target in assay [11] is Luciferin 4-monooxygenase (Photinus pyralis) (UniProt P08659). The assay can be described thus: Biochemical firefly luciferase enzyme assay for NPC (AID 624030; active means well fitted inhibition curve with a large enough effect;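 further: purified P. pyralis luciferase at 10 nM with luciferin and ATP substrate; 0% = DMSO and -100% = full luciferase inhibition by PTC124 control; nearly all actives have a fitted effect of over 70% in size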). A digest of the protocol:
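Counter-screen for direct inhibition of the luciferase enzyme by approved-drug library compounds, run at 10 nM enzyme in 50 mM Tris acetate (final). Luminescence was read within 5 min of enzyme-buffer addition and normalized to PTC124 versus DMSO (0%).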

Assay [12] is described as follows: qHTS profiling for inhibitors of Plasmodium falciparum proliferation (AID 504749; active means well fitted inhibition curve with a large enough effect;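 further: 0% = DMSO vehicle and full inhibition = artemisinin control; nearly all actives have a fitted effect of over 60% in size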). The settings on record: P. falciparum in erythrocytes, SYBR Green DNA, 72 h, at 12.8 µM (top of the series). In a few lines:
(§1)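 Parasite proliferation within erythrocytes, 72 h exposure. Endpoint: SYBR Green I fluorescence after overnight lysis at room temperature. Controls: 0.29 uM artemisinin, DMSO.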

A further assay deals with 3D7. The description is as above. To be noted: P. falciparum in erythrocytes, SYBR Green DNA, 72 h; series mostly up to 28.7 µM. A digest of the protocol: as §1
A further assay concerns C2A. Described as above. To be noted: P. falciparum in erythrocytes, SYBR Green DNA, 72 h; series mostly up to 28.7 µM. A digest of the protocol:
as §1

The test system of another assay is CP211. The description is as above. To be noted: P. falciparum in erythrocytes, SYBR Green DNA, 72 h; series mostly up to 28.7 µM. In a few lines: as §1
The subject of another assay is CP217. Described as above. To be noted: P. falciparum in erythrocytes, SYBR Green DNA, 72 h; series mostly up to 28.7 µM. A digest of the protocol: as §1
The test system of another assay is CP252. Described as above. To be noted: P. falciparum in erythrocytes, SYBR Green DNA, 72 h; series mostly up to 12.8 µM. In a few lines:
as §1

The test system of the next assay is CP262. The description is as above. To be noted: P. falciparum in erythrocytes, SYBR Green DNA, 72 h; series mostly up to 28.7 µM. A digest of the protocol: as §1
Another assay concerns CP286. The description is as above. The settings on record: P. falciparum in erythrocytes, SYBR Green DNA, 72 h; series mostly up to 28.7 µM. In a few lines:
as §1

The next assay has as its system ECU. Described as above. To be noted: P. falciparum in erythrocytes, SYBR Green DNA, 72 h; series mostly up to 28.7 µM. A digest of the protocol: as §1
[13] abbreviates: measured here: cell count channel max response.
Setting [14] is: measured here: lipid channel max response.

Chain of Cytochrome P450 1A2 (Homo sapiens) (P05177 whole entry, looked up): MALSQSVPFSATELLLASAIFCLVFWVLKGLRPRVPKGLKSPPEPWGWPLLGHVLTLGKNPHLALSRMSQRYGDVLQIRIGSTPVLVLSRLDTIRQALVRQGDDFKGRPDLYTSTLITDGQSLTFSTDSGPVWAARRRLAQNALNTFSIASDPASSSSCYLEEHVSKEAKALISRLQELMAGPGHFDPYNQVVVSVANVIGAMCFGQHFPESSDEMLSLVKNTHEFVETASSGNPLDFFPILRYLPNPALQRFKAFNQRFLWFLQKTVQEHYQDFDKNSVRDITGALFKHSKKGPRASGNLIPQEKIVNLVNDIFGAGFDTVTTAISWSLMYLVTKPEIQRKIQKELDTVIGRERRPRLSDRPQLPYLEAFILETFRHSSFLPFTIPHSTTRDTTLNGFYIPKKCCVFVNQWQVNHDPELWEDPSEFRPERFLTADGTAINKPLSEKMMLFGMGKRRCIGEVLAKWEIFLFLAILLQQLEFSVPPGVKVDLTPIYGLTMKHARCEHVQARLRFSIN
Chain of Ubiquitin carboxyl-terminal hydrolase 1 (Homo sapiens) (O94782 whole entry, looked up): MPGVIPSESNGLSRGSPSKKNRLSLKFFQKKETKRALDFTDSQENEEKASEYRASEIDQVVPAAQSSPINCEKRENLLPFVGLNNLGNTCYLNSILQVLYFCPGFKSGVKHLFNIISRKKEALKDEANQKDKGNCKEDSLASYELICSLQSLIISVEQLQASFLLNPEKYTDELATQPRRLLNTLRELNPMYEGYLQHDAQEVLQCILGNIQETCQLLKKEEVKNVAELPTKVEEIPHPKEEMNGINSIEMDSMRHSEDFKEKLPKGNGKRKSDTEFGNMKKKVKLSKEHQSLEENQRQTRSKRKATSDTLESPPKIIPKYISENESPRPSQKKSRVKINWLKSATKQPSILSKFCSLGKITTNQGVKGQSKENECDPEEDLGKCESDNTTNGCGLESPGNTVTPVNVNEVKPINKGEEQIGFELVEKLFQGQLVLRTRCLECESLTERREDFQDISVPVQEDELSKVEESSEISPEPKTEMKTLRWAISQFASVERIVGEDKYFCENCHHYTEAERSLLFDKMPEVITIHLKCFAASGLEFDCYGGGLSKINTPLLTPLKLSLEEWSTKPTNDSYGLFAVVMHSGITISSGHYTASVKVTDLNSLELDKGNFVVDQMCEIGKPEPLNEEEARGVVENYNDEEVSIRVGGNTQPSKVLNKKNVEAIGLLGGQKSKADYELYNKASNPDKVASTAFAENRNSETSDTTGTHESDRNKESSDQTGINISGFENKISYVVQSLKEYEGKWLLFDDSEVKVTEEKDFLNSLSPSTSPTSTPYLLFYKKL
Chain of 3',5'-cyclic-AMP phosphodiesterase 4B (Homo sapiens) (Q07343 whole entry, looked up): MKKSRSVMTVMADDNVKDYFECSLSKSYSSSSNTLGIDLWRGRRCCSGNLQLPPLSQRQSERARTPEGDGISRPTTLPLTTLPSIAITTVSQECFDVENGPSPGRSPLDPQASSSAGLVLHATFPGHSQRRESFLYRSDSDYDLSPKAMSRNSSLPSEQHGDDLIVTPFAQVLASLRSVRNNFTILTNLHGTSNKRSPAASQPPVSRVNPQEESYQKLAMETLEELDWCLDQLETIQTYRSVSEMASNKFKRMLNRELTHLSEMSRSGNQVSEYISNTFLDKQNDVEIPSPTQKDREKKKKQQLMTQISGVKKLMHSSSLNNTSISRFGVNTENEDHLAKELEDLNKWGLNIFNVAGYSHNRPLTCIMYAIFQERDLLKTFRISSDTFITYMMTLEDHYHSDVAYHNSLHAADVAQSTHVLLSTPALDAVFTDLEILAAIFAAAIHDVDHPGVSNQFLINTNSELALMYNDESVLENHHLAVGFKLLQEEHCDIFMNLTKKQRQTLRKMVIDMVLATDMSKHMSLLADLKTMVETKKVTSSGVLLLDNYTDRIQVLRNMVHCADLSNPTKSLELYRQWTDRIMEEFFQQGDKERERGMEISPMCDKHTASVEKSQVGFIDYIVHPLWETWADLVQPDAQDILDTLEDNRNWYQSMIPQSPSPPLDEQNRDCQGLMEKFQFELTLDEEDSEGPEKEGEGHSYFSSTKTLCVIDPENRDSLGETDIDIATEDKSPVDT
Chain of Glucocorticoid receptor (Homo sapiens) (P04150 whole entry, looked up, the tested form may be a part): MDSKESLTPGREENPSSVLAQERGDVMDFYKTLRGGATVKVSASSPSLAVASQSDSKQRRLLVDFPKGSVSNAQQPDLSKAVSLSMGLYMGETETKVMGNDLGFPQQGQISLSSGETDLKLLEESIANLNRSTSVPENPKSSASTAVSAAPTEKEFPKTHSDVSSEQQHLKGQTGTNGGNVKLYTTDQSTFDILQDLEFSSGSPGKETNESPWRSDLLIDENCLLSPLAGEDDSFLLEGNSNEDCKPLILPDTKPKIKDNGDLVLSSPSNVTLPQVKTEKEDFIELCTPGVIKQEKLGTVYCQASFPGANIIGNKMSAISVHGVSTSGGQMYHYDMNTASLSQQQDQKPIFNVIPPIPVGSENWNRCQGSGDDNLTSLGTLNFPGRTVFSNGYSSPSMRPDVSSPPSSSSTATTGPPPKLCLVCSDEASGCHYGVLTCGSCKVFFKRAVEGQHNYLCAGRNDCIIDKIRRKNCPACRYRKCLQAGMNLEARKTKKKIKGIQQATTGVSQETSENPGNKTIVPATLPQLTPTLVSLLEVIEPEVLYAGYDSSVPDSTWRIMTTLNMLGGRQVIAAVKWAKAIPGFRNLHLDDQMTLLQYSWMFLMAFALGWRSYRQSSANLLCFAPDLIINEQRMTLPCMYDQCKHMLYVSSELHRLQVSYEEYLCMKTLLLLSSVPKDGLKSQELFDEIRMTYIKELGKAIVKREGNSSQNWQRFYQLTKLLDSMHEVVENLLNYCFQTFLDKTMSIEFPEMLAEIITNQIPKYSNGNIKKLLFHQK
Chain of Luciferin 4-monooxygenase (Photinus pyralis) (P08659 whole entry, looked up): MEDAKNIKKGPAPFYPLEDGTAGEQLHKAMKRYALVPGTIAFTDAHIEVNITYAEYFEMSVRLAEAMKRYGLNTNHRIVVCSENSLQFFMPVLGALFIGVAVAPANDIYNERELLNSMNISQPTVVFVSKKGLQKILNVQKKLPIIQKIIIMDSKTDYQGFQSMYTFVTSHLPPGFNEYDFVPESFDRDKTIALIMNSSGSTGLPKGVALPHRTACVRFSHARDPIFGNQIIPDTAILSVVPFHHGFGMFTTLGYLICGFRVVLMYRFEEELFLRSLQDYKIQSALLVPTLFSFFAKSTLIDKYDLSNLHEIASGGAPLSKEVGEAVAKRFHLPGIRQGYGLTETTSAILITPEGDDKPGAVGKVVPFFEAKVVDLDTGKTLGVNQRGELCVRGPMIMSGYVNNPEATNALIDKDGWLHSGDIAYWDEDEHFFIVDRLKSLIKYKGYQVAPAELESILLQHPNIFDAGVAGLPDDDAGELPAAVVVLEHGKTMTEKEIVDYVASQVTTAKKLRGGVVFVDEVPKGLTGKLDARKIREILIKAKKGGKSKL

Regarding `CC[C@@H]1[C@@H]2C[C@H]3[C@H]4N(C)c5ccccc5[C@@]45C[C@@H]([C@@H]2[C@@H]5O)N3[C@H]1O`, the compound was classed as inactive in [1], in [4] and in [7]. Also, the Potency result (in assay [2]; in assay [8]; in assay [10]; in [11]; in the assay with 3D7; with C2A) was “inactive” each time. The Potency entry in the assay with CP211, with CP217, in the assay with CP252, in the assay with CP262, in the assay with CP286 and in the assay with ECU was “inactive” throughout. In addition, the activity change, negative = inhibition was -7.21% (inactive) in assay [3] (at 17.2 µM (top of the series)) and -1.86% (inactive) in assay [9] (at 25.7 µM (top of the series)). Also, the Potency in assay [5] and in assay [6] was > 20.6 µM (inactive) in each case. The max response in [9] (setting [13]) was 1.73%; in assay [9] (setting [14]) it was 1.93%. Besides, the activity, negative = inhibition in [12] (parasite line A) is -1.56% (inactive); in assay [12] (parasite line B), 7.76% (inactive).

Take `COc1ccc(NC(=O)N2CCC3(CC2)CCN(C(=O)Oc2ccccc2)CC3)cc1`: the compound was called inactive in [1] and in assay [7]. The activity change, negative = inhibition in assay [3] (at 7.69 µM (top of the series)) was 5.41% (inactive); in [9] (at 57.5 µM (top of the series)), -1.68% (inactive). For the same compound, the Potency in [6] was > 46 µM (inactive). Further, the Potency entry in assay [8] was “inactive”. In addition, the max response was -23.2% in assay [9] (setting [13]) and -21.9% in assay [9] (setting [14]).

As for `O=C(O)CNCP(=O)(O)O`, the call in assay [1] and in assay [4] was inactive. In addition, the Potency in assay [5] is > 46 µM (inactive); in assay [6], > 9.22 µM (inactive). Moreover, the activity change, negative = inhibition in assay [7] was 1.05% [at 11.4 µM] (inactive); in [9] (at 57.5 µM (top of the series)) it was 2.6% (inactive). Besides, the Potency result in [8] is “inactive”. Further, the figures for the max response in assay [9] (setting [13]) and in assay [9] (setting [14]) were 16.5% and 20.1%, respectively.

Consider `C[C@H]1CN(C2CCC(C#N)(c3ccc(F)cc3)CC2)CC[C@@]1(C(=O)O)c1ccccc1` (stereo partly drawn), for which the result in assay [1], in assay [4] and in assay [7] was inactive. For the same compound, the Potency result (in assay [2]; in [8]; in assay [11]; with 3D7; in the assay on C2A; with CP211) was “inactive” in each case. In addition, the Potency entry in the assay on CP217, in the assay on CP252, in the assay on CP262, in the assay with CP286 and with ECU was “inactive” each time. In addition, the figures for the activity change, negative = inhibition in assay [3] (at 17.2 µM (top of the series)) and in [9] (at 25.7 µM (top of the series)) were -14% (inactive) and -3.1% (inactive), respectively. Moreover, in [6], the Potency is > 20.6 µM (inactive). For the same compound, the max response was -19.6% in assay [9] (setting [13]) and -20.8% in assay [9] (setting [14]). For the same compound, the activity, negative = inhibition was 1.54% (inactive) in assay [12] (parasite line A) and 12.6% (inactive) in assay [12] (parasite line B).

For the compound `CN(C)[C@@H]1C(=O)C(C(N)=O)=C(O)[C@]2(O)C(=O)C3=C(O)c4c(O)cccc4[C@@](C)(O)[C@H]3[C@H](O)[C@@H]12`, the result in assay [1], in [4] and in assay [7] was inactive. In addition, the Potency result in assay [2] and in assay [8] was “inactive” in each case. The values for the activity change, negative = inhibition in assay [3] (at 17.2 µM (top of the series)) and in assay [9] (at 25.7 µM (top of the series)) were -3.39% (inactive) and -0.12% (inactive), respectively. Also, the max response in assay [9] (setting [13]) was -12.1%; in [9] (setting [14]), -10.8%. The Potency in assay [10] is 31.6 µM (active).

Turning to `COc1cc2c(c(OC)c1OC)-c1ccc(O)c(=O)cc1[C@H](N)CC2`, the outcome in assay [1], in assay [4] and in [7] was inactive. In addition, the Potency result in assay [2], in [8] and in [10] was “inactive” each time. The activity change, negative = inhibition in [3] (at 17.2 µM (top of the series)) was 14.9% (inactive); in [9] (at 25.7 µM (top of the series)), 1.48% (inactive). Further, the Potency in assay [5] and in assay [6] was > 20.6 µM (inactive) in each case. Moreover, the max response is -6.02% in assay [9] (setting [13]) and -4.27% in assay [9] (setting [14]).

As for `C=C1C/C(=C\C)C(=O)O[C@@H]2CCN3CC=C(COC(=O)[C@@]1(C)O)[C@H]23`, the call in assay [1], in assay [4] and in [7] was inactive. The Potency result in [2] and in assay [8] was “inactive” in each case. The activity change, negative = inhibition in [3] (at 17.2 µM (top of the series)) was -7.46% (inactive); in assay [9] (at 25.7 µM (top of the series)), 1.53% (inactive). The Potency in [6] is > 20.6 µM (inactive). The figures for the max response in [9] (setting [13]) and in assay [9] (setting [14]) were 8.7% and 10.5%, respectively.
